Reference: publication PMC4336329 (PLoS ONE, 2015)
About 14,000 (4.5%) of roughly 310,000 compounds showed an effect of 50% or more. Effects have a minus sign here. The full list was thinned out, with strong results kept by preference.

Target: human ether-à-go-go-related gene (hERG) potassium channel (human, UniProt Q12809)
Assay: primary screen, population patch clamp on CHO cells stably expressing hERG; higher = less effect of the substance
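Note: peak tail current of the secondary pulse compared with the same well before compound.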

Sequence of human ether-à-go-go-related gene (hERG) potassium channel (Q12809 whole entry, looked up): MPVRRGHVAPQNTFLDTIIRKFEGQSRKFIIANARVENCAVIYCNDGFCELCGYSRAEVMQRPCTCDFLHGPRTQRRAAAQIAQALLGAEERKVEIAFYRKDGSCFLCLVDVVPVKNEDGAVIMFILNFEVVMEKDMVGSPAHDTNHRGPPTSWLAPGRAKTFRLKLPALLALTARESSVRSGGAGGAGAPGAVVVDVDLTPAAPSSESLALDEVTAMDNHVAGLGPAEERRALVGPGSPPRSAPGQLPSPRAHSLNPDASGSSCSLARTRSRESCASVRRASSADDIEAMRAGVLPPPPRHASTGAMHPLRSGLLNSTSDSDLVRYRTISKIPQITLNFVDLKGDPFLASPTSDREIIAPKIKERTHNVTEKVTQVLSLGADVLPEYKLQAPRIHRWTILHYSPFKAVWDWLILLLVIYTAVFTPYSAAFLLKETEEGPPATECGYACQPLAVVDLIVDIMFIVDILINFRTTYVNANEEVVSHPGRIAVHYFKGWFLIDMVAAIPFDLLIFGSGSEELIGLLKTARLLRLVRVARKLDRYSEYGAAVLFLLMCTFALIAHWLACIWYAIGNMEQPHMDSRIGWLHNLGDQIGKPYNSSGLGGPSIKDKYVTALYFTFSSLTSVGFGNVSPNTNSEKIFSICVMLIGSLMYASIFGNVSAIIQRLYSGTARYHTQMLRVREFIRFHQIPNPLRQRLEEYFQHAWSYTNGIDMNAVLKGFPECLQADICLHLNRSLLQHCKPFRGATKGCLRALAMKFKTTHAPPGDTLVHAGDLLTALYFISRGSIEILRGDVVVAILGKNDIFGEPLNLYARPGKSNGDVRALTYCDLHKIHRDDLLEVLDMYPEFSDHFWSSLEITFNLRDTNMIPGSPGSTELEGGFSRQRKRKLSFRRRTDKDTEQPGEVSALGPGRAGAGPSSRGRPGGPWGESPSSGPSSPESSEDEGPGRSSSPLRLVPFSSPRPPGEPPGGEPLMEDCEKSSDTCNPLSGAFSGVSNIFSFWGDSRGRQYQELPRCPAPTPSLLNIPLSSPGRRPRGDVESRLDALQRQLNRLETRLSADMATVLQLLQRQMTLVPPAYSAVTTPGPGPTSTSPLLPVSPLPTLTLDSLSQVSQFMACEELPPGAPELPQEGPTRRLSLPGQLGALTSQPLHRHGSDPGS

Q: With `COC(=O)CCC(=O)NNC(=O)c1cccc(Cl)c1` as the molecule, how does the “hERG current change (%, negative = inhibition) at 10uM” value read?
A: Its value is 16.4%.

Q: For `Cl.OC(c1ccccc1)(c1ccccc1)C1CN2CCC1CC2` (stereo not drawn), which “hERG current change (%, negative = inhibition) at 10uM” value is on record?
A: The value was -45.2%.

Q: For `O=[N+]([O-])c1ccc(S(=O)(=O)NCCc2cn3ccccc3n2)cc1`, which “hERG current change (%, negative = inhibition) at 10uM” value is on record?
A: The value was -40.6%.

Q: With `O=C(N/N=C/c1ccncc1)NC12CC3CC(CC(C3)C1)C2` as the molecule, how does the “hERG current change (%, negative = inhibition) at 10uM” value read?
A: Its value is -26.6%.

Q: How did the “hERG current change (%, negative = inhibition) at 10uM” value turn out when `COc1ccc(F)cc1C(=O)C1CCCN(Cc2ccc(O)cc2)C1` (stereo not drawn) was run?
A: Its value is -52%.

Q: For `O=C(/C=C/c1ccccc1)N/C(=C/c1ccccc1)C(=O)Nc1ccccc1O`, which “hERG current change (%, negative = inhibition) at 10uM” value is on record?
A: The value was -27.3%.

Q: `Cc1cc(N2CCN(S(=O)(=O)c3ccccc3)CC2)c2ccccc2n1` was tested. Which “hERG current change (%, negative = inhibition) at 10uM” value did it give?
A: Its value is -73.3%.

Q: How did the “hERG current change (%, negative = inhibition) at 10uM” value turn out when `Nc1nn(S(=O)(=O)c2ccccc2)cc1-c1ccc([N+](=O)[O-])cc1` was run?
A: Its value is -9.96%.

Q: With `Cc1nc2c3cc(F)ccc3n(Cc3ccc(F)cc3)c2s1` as the molecule, how does the “hERG current change (%, negative = inhibition) at 10uM” value read?
A: The value was 13.8%.

Q: Which “hERG current change (%, negative = inhibition) at 10uM” value does the source give for `COc1ccc(CN2C(=NC(=O)CCc3ccccc3)SC3CS(=O)(=O)CC32)cc1` (stereo not drawn) here?
A: The value was 3.85%.

Q: For `CC(C)C[C@H](NC(=O)[C@H](Cc1ccccc1)n1c(=O)[nH]c2ccccc2c1=O)C(=O)N1CCC[C@H]1C(=O)O`, which “hERG current change (%, negative = inhibition) at 10uM” value is on record?
A: Its value is 6.16%.

Q: With `CC1CCCC(NC(=O)c2ccc(COc3ccccc3)o2)C1C` (stereo not drawn) as the molecule, how does the “hERG current change (%, negative = inhibition) at 10uM” value read?
A: Its value is 0.0111%.

Q: How did the “hERG current change (%, negative = inhibition) at 10uM” value turn out when `COc1ccccc1C(=O)NCCSCc1c(F)cccc1Cl` was run?
A: The value was -15.4%.

Q: How did the “hERG current change (%, negative = inhibition) at 10uM” value turn out when `O=C(CCC1CCN(Cc2ccccc2Cl)CC1)NC1CC1` was run?
A: Its value is -23.2%.

Q: With `Cn1c(=O)c2c(nc(N3CCOCC3)n2C)n(C)c1=O` as the molecule, how does the “hERG current change (%, negative = inhibition) at 10uM” value read?
A: The value was -4.44%.

Q: How did the “hERG current change (%, negative = inhibition) at 10uM” value turn out when `Cc1ccc(CNC(=O)CCCOc2cc(=O)n(C)c3ccccc23)o1` was run?
A: The value was -17.9%.

Q: `O=C(O)CCC(=O)N1CCN(c2ccc(C(=O)c3ccc(F)cc3)cc2)CC1` was tested. Which “hERG current change (%, negative = inhibition) at 10uM” value did it give?
A: Its value is 0.927%.

Q: How did the “hERG current change (%, negative = inhibition) at 10uM” value turn out when `CCOc1ccc(S(=O)(=O)N2CCC(C(=O)NC3CCCCC3)CC2)cc1` was run?
A: The value was 18.3%.

Q: With `O=C(c1cc(COc2ccc(F)cc2Cl)on1)N1CCCC(OCc2cccnc2)C1` (stereo not drawn) as the molecule, how does the “hERG current change (%, negative = inhibition) at 10uM” value read?
A: The value was -53.5%.

Q: How did the “hERG current change (%, negative = inhibition) at 10uM” value turn out when `Cc1ccc(-c2cc(-c3ccccc3)nc(N(C)N)n2)cc1` was run?
A: The value was 16.7%.

Q: For `CC(=O)OCCCN1C(=O)c2cccc3cc(Br)cc(c23)C1=O`, which “hERG current change (%, negative = inhibition) at 10uM” value is on record?
A: Its value is 4.74%.

Q: Which “hERG current change (%, negative = inhibition) at 10uM” value does the source give for `c1cc2c3c(cccc3c1)C(N1CCCCC1)=N2` here?
A: Its value is -66.2%.

Q: Which “hERG current change (%, negative = inhibition) at 10uM” value does the source give for `CCOC(=O)Cn1nnnc1CN(Cc1ccccc1)Cc1cc2cc(CC)ccc2[nH]c1=O` here?
A: The value was -11.2%.

Q: For `COc1ccccc1Nc1nc(N)nc(CN2CCC(C)CC2)n1`, which “hERG current change (%, negative = inhibition) at 10uM” value is on record?
A: Its value is -67.5%.

Q: For `CC1CCCC(C)N1CCCNC(=O)C1CCCN(c2ncnc3c2nc2n3CCCCC2)C1` (stereo not drawn), which “hERG current change (%, negative = inhibition) at 10uM” value is on record?
A: Its value is 8.21%.

Q: For `COc1ccccc1CN1CCCCCC1.O=C(O)C(=O)O`, which “hERG current change (%, negative = inhibition) at 10uM” value is on record?
A: The value was 11.5%.

Q: `O=c1nc2ccccc2c2n1CC(CN1CCN(c3cccc(Cl)c3)CC1)N2` (stereo not drawn) was tested. Which “hERG current change (%, negative = inhibition) at 10uM” value did it give?
A: The value was -63.3%.

Q: Which “hERG current change (%, negative = inhibition) at 10uM” value does the source give for `O=C(/C=C/c1ccccc1[N+](=O)[O-])N1CCCCC1` here?
A: Its value is -2.55%.

Q: For `CCOC(=O)c1c(CSc2ccccc2)n(C)c2ccc(O)cc12`, which “hERG current change (%, negative = inhibition) at 10uM” value is on record?
A: The value was 21.3%.

Q: For `CC(=O)NC(Cc1c[nH]c2ccccc12)C(=O)NCc1ccco1` (stereo not drawn), which “hERG current change (%, negative = inhibition) at 10uM” value is on record?
A: Its value is 12.5%.

Q: How did the “hERG current change (%, negative = inhibition) at 10uM” value turn out when `CS(=O)(=O)N1CCN(CC2CC3C=CC2C3)CC1.O=C(O)C(=O)O` (stereo not drawn) was run?
A: The value was 5.01%.

Q: `COc1ccc(NC(=O)N2CCC(c3nc4ccccc4[nH]3)CC2)cc1` was tested. Which “hERG current change (%, negative = inhibition) at 10uM” value did it give?
A: Its value is 9.26%.

Q: How did the “hERG current change (%, negative = inhibition) at 10uM” value turn out when `Cl.Clc1ccc(CN2C3=NCCCN3c3ccccc32)cc1Cl` was run?
A: Its value is -76.3%.

Q: With `O=C(O)Cn1c(=O)cnc2ccccc21` as the molecule, how does the “hERG current change (%, negative = inhibition) at 10uM” value read?
A: The value was 9.56%.

Q: For `COc1ccc(-c2nnc3sc(-c4ccccn4)nn23)cc1`, which “hERG current change (%, negative = inhibition) at 10uM” value is on record?
A: Its value is -13.2%.

Q: How did the “hERG current change (%, negative = inhibition) at 10uM” value turn out when `CCC(=O)c1ccccc1OCCCN1CCC(Cc2ccccc2)CC1.O=C(O)C(=O)O` was run?
A: The value was -78.5%.

Q: `OCC[C@H]1C[C@@H](O)[C@H](O)[C@]2(Cc3ccccc3CCO2)O1` was tested. Which “hERG current change (%, negative = inhibition) at 10uM” value did it give?
A: Its value is -0.537%.

Q: `O=C(c1cc(-c2ccc(Cl)cc2)nc2ccccc12)N1CCC1` was tested. Which “hERG current change (%, negative = inhibition) at 10uM” value did it give?
A: Its value is -59.7%.

Q: For `CCOC(=O)c1sc2ncn(C(CC)C(=O)OC)c(=O)c2c1C` (stereo not drawn), which “hERG current change (%, negative = inhibition) at 10uM” value is on record?
A: Its value is 9.35%.

Q: How did the “hERG current change (%, negative = inhibition) at 10uM” value turn out when `CCC(c1nnnn1C(C)(C)C)N1CCN(Cc2ccccc2OC)CC1.Cl` (stereo not drawn) was run?
A: The value was -19.2%.

Q: For `CCOC(=O)N1CCN(C(=O)CCc2ccccc2)CC1`, which “hERG current change (%, negative = inhibition) at 10uM” value is on record?
A: Its value is 5.12%.

Q: Which “hERG current change (%, negative = inhibition) at 10uM” value does the source give for `CCOc1cc(C(=O)NN2CCOCC2)cc(OCC)c1OCC` here?
A: The value was 35.2%.

Q: `CCN(CC)C(=O)C1CCCN(c2ccccc2[N+](=O)[O-])C1` (stereo not drawn) was tested. Which “hERG current change (%, negative = inhibition) at 10uM” value did it give?
A: The value was -1.67%.

Q: For `O=C(COC(=O)c1ncc(Cl)c(Cl)c1Cl)NNC(=O)c1ccccc1`, which “hERG current change (%, negative = inhibition) at 10uM” value is on record?
A: The value was -1.26%.

Q: With `COc1ccc(OCCN2CCN(C(=O)c3ccc(OC)cc3)CC2)cc1` as the molecule, how does the “hERG current change (%, negative = inhibition) at 10uM” value read?
A: The value was -87.2%.

Q: For `O=C(CN1C(=O)C2CCCCC2C1=O)N1CCN(c2ccc(F)cc2)CC1` (stereo not drawn), which “hERG current change (%, negative = inhibition) at 10uM” value is on record?
A: Its value is -12.2%.

Q: Which “hERG current change (%, negative = inhibition) at 10uM” value does the source give for `COc1ccc(NS(=O)(=O)c2cc(NC(=O)C3CC3)ccc2N2CCCCC2)cc1` here?
A: The value was 9.99%.

Q: How did the “hERG current change (%, negative = inhibition) at 10uM” value turn out when `COc1ccc(OCC(=O)Nc2ccc3c(c2)n(C)c(=O)n3C)cc1` was run?
A: Its value is -3.51%.
